# Measurements published in PubChem BioAssay AID485313 (National Center for Advancing Translational Sciences (NCATS), 2010).
# In all, about 320,000 compounds went through this assay and about 7,600 (2.4%) were called active. Roughly 3% stayed inconclusive and do not appear here. The full list was thinned out, with actives kept by preference. Unmarked numbers belong to inactive results. The call rests on the fitted dose curve; in most records, active means well fitted activation curve with a large enough effect; inconclusive means small, poorly fitted or top-dose-only effect; inactive means no such curve, though single readings can be large or run the other way.
# Assay: qHTS Assay for NPC1 Promoter Activators; further: nearly all actives have a fitted effect of over 60% in size;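 on activation: reporter is driven by a mutant NPC1 promoter; % of control where 0% means no effect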
# Details: Huh7 NPC1 promoter luciferase reporter, 24 h; series mostly up to 9.22 µM; activation: at the top concentration
# How it was run: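 Stably transfected Huh7 (NPC1 promoter→luciferase), 1500 cells/well in Opti-MEM + 10% FBS, 2 h settle, then compound 24 h at 37 °C. Luminescence after 10 min with Amplite reagent.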
# Potency means the concentration at half of the fitted maximal effect.
SMILES,activation,Potency
Cc1ccnc(Nc2nc3ccccc3s2)n1,–,3550 nM (active)
Cc1ccc(NC(=O)c2csc3c2CCCC3)cc1,–,2820 nM (active)
O=C(CSc1ccccc1)Nc1cccc(S(=O)(=O)N2CCCCC2)c1,0.92%,–
CC1CCCCC1NC(=O)NC(=O)COC(=O)C1=NN(c2ccccc2)C(=O)CC1 (configuration not stated),-3.42%,–
Cc1ccc(CN2CC(C(=O)N3CCN(S(=O)(=O)c4ccccc4)CC3)CC2=O)cc1 (configuration not stated),0.0419%,–
Cc1cc(NC(=O)CSc2nnnn2-c2ccc(F)cc2)no1,-7.22%,–
CCn1ccnc1CN(C)C(=O)c1ccc2nc(Cc3ccc(OC)cc3)oc2c1,-6.18%,–
O=C1Cc2cc(S(=O)(=O)Nc3cccc(F)c3)ccc2N1,-2.73%,–
CCOc1ccc(NC(=O)COC(=O)C2CCC(=O)N2)c([N+](=O)[O-])c1 (configuration not stated),2.9%,–
CC(C)(Oc1ccc(Cl)cc1)C(=O)OCC(=O)NCCc1ccc(S(N)(=O)=O)cc1,-3.7%,–
COc1ccccc1NC(=O)COC(=O)COc1ccccc1F,0.971%,–
N#Cc1ccc(CSc2nnc3ccccn23)cc1,0.241%,–
CN(Cc1ccccn1)Cc1nc(-c2ccc(Cl)cc2)no1,11.1%,–
CCOc1ccc(N/C=C/C(=O)c2cc(OC)c(OC)c(OC)c2)cc1,-10.5%,–
CCCOc1ccc(C(=O)NCCc2ccccc2)cc1,–,447 nM (active)
C=CCN(CC=C)S(=O)(=O)c1ccc(C(=O)Nc2sc3c(c2C(N)=O)CCCCC3)cc1,-8.3%,–
O=C(Nc1cccc(NC(=O)c2ccccc2[N+](=O)[O-])c1)c1ccccc1Cl,-5.61%,–
C=CCn1cc(-c2cccc(C(F)(F)F)c2)cc(C#N)c1=O,1.99%,–
COc1cccc(C(=O)Nc2ccc(N3CCCC3)cc2)c1,–,891 nM (active)
O=C(Nc1ccc(Cl)cn1)c1ccc2c(c1)OCCO2,–,501 nM (active)
c1ccc(CCc2nc(-c3ccncc3)no2)cc1,12.1%,–
CCN(C(=O)COC(=O)Cc1c(F)cccc1Cl)c1c(N)n(Cc2ccccc2)c(=O)[nH]c1=O,-0.302%,–
O=C(CSc1nnc2n1CCCN2)c1ccccc1,24.4%,–

SMILES,activation,Potency
COc1ccc(CNC(=O)c2ccc(NS(=O)(=O)c3ccc4[nH]c(=O)[nH]c4c3)cc2)cc1OC,0.755%,–
Cc1ccc(SCCC(=O)NC(C(C)C)C(C)C)cc1,-0.84%,–
CC(C)CC(COCc1ccc(Cl)cc1)N1CCN(C(=O)c2ccc(C(F)(F)F)cc2)CCC1=O (configuration not stated),-5.4%,–
CN(Cc1cccs1)C(=O)CN1C(=O)c2ccccc2S1(=O)=O,-0.831%,–
O=C(O)c1ccc2c(c1)C(=O)N(c1ccc(/C=C/C(=O)c3ccccc3)cc1)C2=O,4.16%,–
Cc1ccc(S(=O)(=O)NCC(=O)Nc2ccc3c(c2)OCCO3)cc1,-5.21%,–
CCCNC(=O)CCc1c(C)nc2c(c(C)nn2-c2ccc(C)cc2)c1C,-3.24%,–
Cc1cccc(NC(=O)c2ccc3ccccc3n2)n1,–,3160 nM (active)
Cc1cc(F)ccc1S(=O)(=O)Nc1ccc(C(=O)N(C)Cc2ccco2)cc1,-7.8%,–
CCOC(=O)c1ccc(NC2Nc3cc(C)nn3S2)cc1 (configuration not stated),2.46%,–
O=C(/C=C/c1ccc2c(c1)OCO2)NCc1ccc(F)cc1,1.01%,–
COc1ccc(-n2c(-c3ccc(OC)c(OC)c3)n[nH]c2=S)cc1,-0.837%,–
Cc1cc(O)cc(O)c1C(=O)Cc1cnn(-c2ccccc2)c1,5.07%,–
Cc1cc2nc(SCCN3CCOCC3)[nH]c2cc1C,–,3980 nM (active)
CCc1cccc(C)c1N1C(=O)CN(Cc2ccccc2)C1=S,0.289%,–
O=C(CSc1nc2ccccc2[nH]1)Nc1nc(-c2ccccc2)c(-c2ccccc2)o1,-1.2%,–
CN(C)C(=O)COC(=O)c1cccc(S(=O)(=O)N2CC3(C)CC2CC(C)(C)C3)c1 (configuration not stated),-4.64%,–
O=C(Nc1nnc(-c2ccccc2F)s1)c1ccccc1F,–,1580 nM (active)
COc1ccc(C)cc1NC(=O)CCCN1C(=O)NC(C)(C)C1=O,-6.41%,–
COc1ccc(Nc2ncc(F)c(N3CCOCC3)n2)cc1,–,1260 nM (active)
Cc1ccc(NC(=O)C2CC(c3ccc(F)cc3)=NO2)cc1 (configuration not stated),0.084%,–
COc1ccc(NC(=O)COC(=O)c2n[nH]c3ccccc23)c(OC)c1,1.11%,–
COCCN1C(=O)C(=O)/C(=C(/O)c2ccc(S(=O)(=O)N3CCCCC3)cc2)C1c1ccc(OC)c(OC)c1 (configuration not stated),-1.34%,–

SMILES,activation,Potency
Cc1cc(C)cc(NC(=O)C(OC(=O)c2ccc(O)cc2)c2ccccc2)c1 (configuration not stated),0.458%,–
CCc1sc(C(=O)N2CCN(CC(=O)Nc3cccc(F)c3)CC2)cc1C,-2.76%,–
CCOc1ccc(NC(=O)CN(C)C(=O)CCSc2ccc(F)cc2)cc1OCC,2.17%,–
CC1CC(C)CN(C(=O)COC(=O)c2ccc3ncsc3c2)C1 (configuration not stated),-0.452%,–
CC(=O)Nc1ccc(NC(=O)COC(=O)c2ccccc2C(=O)c2ccccc2)cc1,1.63%,–
Cc1noc(C)c1COc1ccc(C(=O)NCCOc2ccccc2)cc1,14%,–
Cc1ccc(C)c(NC(=O)COC(=O)CSc2ccccc2)c1,0.0646%,–
O=C(Nc1ccc2c(c1)OCCO2)C1CCCN(c2ncccn2)C1 (configuration not stated),–,398 nM (active)
CCOc1ccc(S(=O)(=O)N2CCC(C(=O)NCC(=O)Nc3cccc(Cl)c3C)CC2)cc1,-2%,–
COc1ccc([C@H]2CC(=O)C=C(/C=C/c3ccccc3)C2)cc1,29.5%,–
O=C(Nc1ccc(Cl)cc1)c1ccsn1,–,3160 nM (active)
CC(C)Cc1nnc(NC(=O)CCNC(=O)c2ccccc2Cl)s1,0.264%,–
COc1cccc(-n2c(SCC(=O)NC3CCS(=O)(=O)C3)nc3ccccc3c2=O)c1 (configuration not stated),-2.85%,–
COc1cc(OC)cc(C(=O)OCC(=O)Nc2ccc(F)cc2F)c1,-1.57%,–
O=C(N/N=C/c1cccc(OCc2ccccc2)c1)c1ccc(Br)o1,-0.559%,–
COc1ccc2c(c1OC)C(=O)N(c1ccc(O)cc1)C2,–,2820 nM (active)
COc1ccc(NC(=O)CSc2nc3ccccc3c(=O)n2C)cc1,-9.03%,–
CCCCOC(=O)c1[nH]c(C)c(C(=O)OC)c1C,–,2820 nM (active)
Cc1nc(C)c(-c2csc(NCCc3ccccc3)n2)s1,6.54%,–
COc1nc(-c2ccc(Cl)cc2)ccc1-c1noc(-c2cccs2)n1,-0.243%,–
CCOC(=O)c1ccc(NC(=O)Cc2cccs2)cc1,–,3550 nM (active)
Cc1ccc(-c2noc(CN3CCN(Cc4ccccc4)CC3)n2)cc1,-2.06%,–
O=C(Nc1ccccc1)N1CCC(C(=O)N2CCN(Cc3ccccc3)CC2)CC1,3.24%,–

SMILES,activation,Potency
Cc1cc(OCc2cc(C(=O)NCc3cc(C(C)C)no3)no2)cc(C)c1Cl,–,1410 nM (active)
Nc1ccc(-c2sc(N)nc2-c2ccccc2)cc1,1.72%,–
COc1cc(CN2CCC(C(N)=O)CC2)ccc1OCc1ccccc1,–,3980 nM (active)
COc1ccc2nc(C)cc(Nc3cccc(C(=O)O)c3)c2c1,-5.14%,–
CCCc1ccc(C(=O)COC(=O)CN2C(=O)NC3(CCCCC3C)C2=O)cc1 (configuration not stated),1.15%,–
COc1cccc(C2=CC(=O)C[C@H](c3ccc(F)cc3)C2)c1OC,-8.4%,–
O=C(Cn1nnc(-c2ccccc2)n1)NC(=O)NC1CCCC1,-1.17%,–
Cc1c(C)c(C)c(S(=O)(=O)N2CCC3(CC2)OCCO3)c(C)c1C,-1.45%,–
Cc1cccc(NC(=O)Nc2ccc(OCc3ccccc3)cc2)n1,1.29%,–
Cc1cc(C)nc(Nc2n[nH]c(-c3ccccc3N)n2)n1,–,447 nM (active)
CCC1CCC2(CC1)NC(=O)N(CC(=O)Nc1ccc(OC)cc1)C2=O (configuration not stated),-1.13%,–
c1ccc(-n2ncc3c2ncn2c(C4CCCCC4)nnc32)cc1,–,3980 nM (active)
COc1cccc(CNC(=O)COC(=O)CN2C(=O)NC3(CCCCC3C)C2=O)c1 (configuration not stated),-2.19%,–
CCn1c(SCC(=O)Nc2ccc3c(c2)OCCO3)nnc1-c1ccncc1,-7.41%,–
O=S(=O)(NCCCN1CCOCC1)c1ccc(F)c(Cl)c1,-5.25%,–
COc1ccc(C(=O)NCc2nnc(SCCOc3ccccc3)n2C)cc1,-5.31%,–
O=C(CNC(=O)c1ccccc1Br)NCCSc1ccc(Br)cc1,-2.8%,–
Cc1ccccc1NC(=O)NNC(=O)OC(C)(C)C,0.144%,–
O=C(COC(=O)c1ncc(Cl)c(Cl)c1Cl)NCc1ccccc1,0.917%,–
CCOc1ccc(OCC(=O)OC(C)C(=O)NC2CCCCC2C)cc1 (configuration not stated),-1.02%,–
CN(C)c1nc(-c2cccnc2)nc(-c2ccc(Cl)cc2)c1C#N,-1.1%,–
O=C(CN1CCN(S(=O)(=O)/C=C/c2ccccc2)CC1)Nc1ccc(N2CCOCC2)cc1,-4.53%,–
CCCCN(C(=O)c1ccc2ccccc2c1)c1c(N)n(CCCC)c(=O)[nH]c1=O,0.824%,–

SMILES,activation,Potency
Cn1c(NC(=O)c2ccccc2)nc2ccccc21,–,2820 nM (active)
Cc1ccc(Oc2cnn(-c3ccccc3)c(=O)c2Br)cc1,-1.01%,–
CC(C)(C)OC(=O)N/N=C/c1ccc(C(=O)O)cc1,0.842%,–
CC(=O)c1ccc(N2CCN(C(=O)CCc3ccccc3)CC2)cc1,-1.38%,–
NS(=O)(=O)c1ccc2nc(NC(=O)C3=COCCO3)sc2c1,–,1780 nM (active)
O=C(COC(=O)c1cc(=O)[nH]c2ccccc12)NCc1cccc(Cl)c1,-1.99%,–
CCOc1ccc(C(O)Cc2nc3ccccc3n2C)cc1 (configuration not stated),27.8%,–
CCCCN1C(=O)C(=O)N(CC(=O)Nc2cccc(C(C)=O)c2)C1=O,-7.53%,–
O=C(Nc1nc2ccc([N+](=O)[O-])cc2s1)c1ccncc1,–,1410 nM (active)
O=C1C=C(c2cccc(Cl)c2O)C[C@@H](c2ccc(F)cc2)C1,-0.0087%,–
Brc1ccccc1C1Nc2cccc3cccc(c23)N1,-5.12%,–
COc1ccc(-c2cc(C(F)(F)F)nc(NCc3cccnc3)n2)cc1,1.94%,–
Cc1c(NS(=O)(=O)c2cc(C(=O)NCCc3ccc(F)cc3)cc(Cl)c2Cl)c(=O)n(-c2ccccc2)n1C,-5.14%,–
CSCCNC(=O)c1ccc2nc(Cc3ccccc3F)oc2c1,–,2510 nM (active)
O=C(O)c1[nH]c2ccccc2c1C(c1cccc(O)c1)c1c(C(=O)O)[nH]c2ccccc12,-0.0937%,–
O=C(Nc1ccnc(-c2ccncc2)n1)c1cccs1,-1.33%,–
CS(=O)(=O)N1CCc2nc(-c3ccccc3)sc2C1,–,2510 nM (active)
COc1ccc(CSc2nnnn2-c2ccc(O)cc2)cc1F,-1.66%,–
CCC(CC)c1nnc(NC(=O)/C=C/c2ccco2)s1,22.7%,–
COc1cc(C(=O)OCC(=O)NC23CC4CC(CC(C4)C2)C3)cc(OC)c1OC,0.787%,–
